# Bioassay records as filed in PubChem.
# Sfp inh – qHTS Assay for Inhibitors of Bacillus subtilis Sfp phosphopantetheinyl transferase (PPTase); Biochemical Sfp PPTase activity, qHTS; 3.5% of 310,000 active; Potency, µM, inactives show largest response in the series, negative = inhibition, hits mostly inhibitors; 4'-phosphopantetheinyl transferase ffp (Bacillus subtilis), Q9F4F7;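 also: the enzyme is Sfp with the accession as filed and its product quenches rhodamine fluorescence; 0% = enzyme reaction without inhibitor and -100% = no enzyme wells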
#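 Compounds were incubated with enzyme (final 15 nM) for 15 min at room temperature before substrate addition started the reaction. Fluorescence at 525 nm excitation, 598 nm emission was recorded immediately and after 30 minutes.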
# G9a inh – qHTS Assay for Inhibitors of Histone Lysine Methyltransferase G9a. Histone-lysine N-methyltransferase EHMT2 (Homo sapiens), Q96KQ7. G9a H3K9 monomethylation, AlphaScreen, 2 h. Potency, µM (doses to about 102 µM), without a hit: at the top dose activity, negative = inhibition, most hits filed as inhibitors. 8.8% of 350,000 active. AID 504332, 2011; also: % is scaled to controls: 0 for no effect and ±100 for the full control effect; nearly all actives have a fitted effect of over 75% in size
#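 Chemiluminescent proximity detection of H3K9 monomethylation, read after 10 min bead incubation in the dark. Reaction: 20 nM G9a, 500 nM biotin-H3K9 peptide, 20 uM SAM cofactor, 2 h, room temperature, following 15 min enzyme-compound preincubation.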
# BAZ2B block – qHTS Assay for Inhibitors of BAZ2B. Bromodomain adjacent to zinc finger domain protein 2B (Homo sapiens), Q9UIF8. AlphaScreen BAZ2B-H3K14Ac peptide displacement. Potency, µM (top dose mostly 114 µM), for the others: at the top dose activity change, negative = inhibition, actives largely listed as inhibitors. 4.4% of 360,000 active; also: % is scaled to controls: 0 for no effect and ±100 for the full control effect; nearly all actives have a fitted effect of over 60% in size
#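 Protein-peptide AlphaScreen: BAZ2B 50 nM, b-H3K14Ac 50 nM, 1x PBS pH 7.4 + 0.01% Tween-20. Preincubation 30 min RT; cpd 30 min RT (top 110 uM); beads 20 min RT, light-protected.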
# HP1b chromo inh – HTS for Inhibitors of HP1-beta Chromodomain Interactions with Methylated Histone Tails. Potency, µM (doses to about 114 µM), inactives show at the highest dose activity change, negative = inhibition, usual class: inhibitors. AlphaScreen HP1-beta / biotin-H3K9me3 peptide binding. AID 540317, 2011. 0.56% of 390,000 active; also: nearly all actives have a fitted effect of over 70% in size
#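 HP1-beta protein (50 nM final) preincubated 30 min at room temperature with biotinylated H3(1-18)K9me3 peptide (50 nM) in PBS pH 7.4, 0.01% Tween-20, then compound added for 30 min. AlphaScreen streptavidin donor/nickel chelate acceptor beads (10 ug/mL final), 30 min dark, luminescence read.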
# JMJD2A Tudor inh – qHTS Assay for Inhibitors of JMJD2A-Tudor Domain; 4.4% of 390,000 active; AlphaScreen JMJD2A-Tudor / H3K4me3 peptide binding; Potency, µM (titrated, usually from 114 µM), for inactives: at the highest dose activity change, negative = inhibition, most hits filed as inhibitors; AID 504339, 2011; Lysine-specific demethylase 4A (Homo sapiens), O75164; also: % is scaled to controls: 0 for no effect and ±100 for the full control effect; nearly all actives have a fitted effect of over 50% in size
# * marks the source's active call; other numbers are inactive results; ? = inconclusive; · = not tested or not shown; ! = not active in a repeat; [ ] = remark or other dose. Sampled rows, rich in hits. Any-hit rate of the full collection: about 12%. Calls follow the shape of the dose curve; as a rule, active = well fitted curve in the direction sought with a large enough effect; inconclusive = small, poorly fitted or top-dose-only effect, or another doubt; inactive = no such curve, though single readings can be large; an effect the other way counts as inactive or inconclusive. Potency is read from the fitted curve at half-maximal effect.
SMILES,Sfp inh,G9a inh,BAZ2B block,HP1b chromo inh,JMJD2A Tudor inh
COc1ccc(C=C2SC(=S)NC2=O)c(OC)c1OC,·,·,·,-8.4%,-31.9%
CCOC(=O)C(=O)Cc1cccnn1,·,·,·,?,3.55µM*
Brc1ccc(-c2ncc3ccccn23)cc1,?,?,?,36.0%,-14.6%
Cc1nnc(NC(=O)c2cccc(S(=O)(=O)N3CC(c4ccccc4)CC3=O)c2)s1 (centres undefined),20.3%,50.1µM*,6.1%,43.8%,-7.7%
Nc1ccc(Oc2ccc(Br)cc2)cc1,30.7%,-10.2%[59 µM],39.8µM*,?,?
Cc1ccc(Nc2c(-c3ccccn3)nc3cccc(C)n23)cc1,8.2%,19.8%[59 µM],15.8µM*,?,-35.3%[11.4 µM]
O=C(COc1ccccc1[N+](=O)[O-])NCCCN1CCCC1=O,·,-2.4%[12.7 µM],-4.6%,23.5%,-4.4%
S=C(NCCCc1cnc[nH]1)NCCCN(Cc1ccc(Cl)cc1)c1cc(-c2ccccc2)ccn1,·,·,·,?,56.2µM*
NC(N)=NCCCC(NC(=O)c1ccccc1)C(=O)Nc1ccc2ccccc2c1 (centres undefined),·,-28.0%[59 µM],-4.8%,12.1%,-32.4%
CCOc1ccc(/C=N/O)cc1,21.2%,12.3%[12.7 µM],8.4%,24.1%,-19.0%
COc1cccc(-c2nc(N3CC(C)CC(C)C3)c3ccccc3n2)c1O (centres undefined),?,35.5µM*,?,?,?
Cc1ccc(NC(=O)Cn2cc(S(=O)(=O)Cc3ccc(F)cc3)c3ccccc32)cc1Cl,·,-50.5%[59 µM],50.1µM*,-29.5%,56.2µM*
C/C=C/C1Oc2ccc(OC)cc2N2C(=O)C(C)C(OCOC)C12 (centres undefined),5.2%,·,·,·,·
O=[N+]([O-])c1ccc(Oc2ccc(S(=O)(=O)Nc3ccccc3)cc2)cc1,6.5%,?,-30.4%,13.0%,-26.5%
Cc1ccc(-c2cccc(NC(=O)C3C(C(=O)O)[C@@H]4C=C[C@H]3C4)c2)o1 (some centres undefined),7.94µM*,15.8µM*,?,5.9%,-25.2%
CCCCC(=O)NNC(=S)NCc1ccccc1,27.1%,22.3%[12.7 µM],-14.7%,34.7%,-16.3%
O=C(Nc1nnc(S(=O)(=O)N2CCCCCC2)s1)c1ccccc1Br,21.2%,10µM*,14.1µM*!,39.7%,12.6µM*!
CCNc1ccc2noc3c2c1C(=O)c1ccccc1-3,-16.6%,?,31.6µM*,?,?
COc1ccc(N2CCN(S(=O)(=O)CCNS(=O)(=O)c3ccccc3)CC2)cc1,·,14.1µM*,-2.5%,29.1%,7.6%
COc1cc2c(cc1NS(=O)(=O)c1cccc(C#N)c1)n(C)c(=O)n2C,·,10µM*,79.4µM*,-13.5%,-30.8%
COc1ccccc1CNC(=O)c1cnn(-c2ccc(F)cc2F)c1C1CCN(C(=O)OC(C)(C)C)CC1,·,-9.3%[59 µM],1.8%[57.1 µM],4.7%,-26.2%
COc1ccccc1NC(=O)c1csc2c1CCC(C)C2 (centres undefined),?,?,-26.0%,129.2%,87.3%
COc1ccc(CC(=O)NCCS(=O)(=O)N2CCN(c3ccccc3)CC2)cc1,·,44.7µM*,-1.2%,-1.4%,-10.7%
COc1cccc(-c2nc(N3CCC(C)CC3)c3ccccc3n2)c1O,?,35.5µM*,?,-43.6%,56.2µM*
CN(C)NC(=S)Nc1ccc(Cl)cc1,16.3%,6.2%[59 µM],-23.4%,1.9%,-5.6%
SMILES,Sfp inh,G9a inh,BAZ2B block,HP1b chromo inh,JMJD2A Tudor inh
O=C(Cn1cc(S(=O)(=O)Cc2cccc(Cl)c2)c2ccccc21)Nc1ccccc1Cl,·,-2.3%[59 µM],-0.7%,21.5%,-13.2%
CCOC(=O)c1c(O)c(O)c(C(=O)OCC)n1-c1ccccc1,31.6µM*,8.91µM*,-28.9%,-17.0%,35.5µM*
CC(C)(C)N(Cc1ccccc1)C(=O)COC(=O)C1CCN(c2ccc(C(F)(F)F)cn2)CC1,·,?,6.0%,49.4%,15.8%
CC(=O)c1ccc(NC(=S)N2CCN(c3cccc(Cl)c3)CC2)cc1,17.2%,10.0%,-12.5%,17.6%,-7.2%
Cc1c(O)c(CN2CCCCC2)cc2c3c(c(=O)oc12)CCC3,11.9%,2.7%[12.7 µM],2.9%,26.1%,-10.4%
Cc1ccc(C2SCC(=O)N2Cc2cn3ccsc3n2)o1 (centres undefined),56.2µM*,?,11.3%,38.0%,-7.8%
CC1CC(=O)C2=C(C1)Nc1ccccc1N=C2 (centres undefined),18.6%,1.4%,5.6%,11.1%,-15.4%
Cc1ccc(NC(=O)CN(C)C(=O)c2ccc(S(=O)(=O)N(C)c3ccccc3)cc2)cc1,3.9%,56.2µM*,-8.7%,24.5%,-6.2%
COc1cc(/C=N/NC(=O)c2cccc([N+](=O)[O-])c2)cc(OC)c1O,-13.2%,?,2.3%,37.9%,-7.5%
O=C(Nc1ccccc1)N1CCc2scc[n+]2-c2ccccc21,?,-16.5%[59 µM],-8.2%,-4.8%,-19.9%
O=S1(=O)C=C(Sc2nc3cc(Cl)ccc3o2)c2ccccc21,?,44.7µM*,-23.7%,-11.5%,?
COCCOC(=O)c1[nH]c2c(c1C)C(=O)CC(c1ccco1)C2 (centres undefined),-25.7%,50.1µM*,50.1µM*,50.1µM*,44.7µM*
CCOc1ccc2nc(NC(=O)c3cnc(C)cn3)sc2c1,-24.6%,44.7µM*,-0.8%,34.9%,-18.1%
CCc1cc(=O)oc2cc(C)c(CN3CCCC(C)C3)c(O)c12 (centres undefined),?,?,22.4µM*,-31.1%,35.5µM*
Cc1[nH]c2ccccc2c1C(c1ccccn1)N1CCCC1 (centres undefined),-3.4%,44.7µM*,-24.3%,29.4%,-11.0%
Cc1cc(C)c(C(=O)c2cccs2)c(C)c1,·,·,·,107.0%,33.1%
CC1CCCCC1NC(=O)CNC(=O)c1cccs1 (centres undefined),·,14.1µM*,-1.0%,19.7%,12.4%
Cc1cccc(OC(=O)c2snnc2C)c1C,·,?,4.1%,47.6%,31.1%
O=[N+]([O-])c1cccc(C2=N[C@@H](Cc3ccccc3)CO2)c1,-19.5%,?,·,·,·
COc1ccc(Cl)cc1NC(=O)CSC1=Nc2ccccc2C2=NC(CCC(=O)NCc3ccco3)C(=O)N12 (centres undefined),·,-3.3%[59 µM],-1.6%,5.8%,-17.1%
COc1cccc(NC(=O)c2sc3nc(N4CCOCC4)c4c(c3c2N)CCCC4)c1,-11.2%,?,2.9%,12.5%,-9.7%
Nc1[nH]ncc1N=Nc1ccc(Cl)cc1,1.4%,-15.4%,?,-3.0%,-34.5%
